HEK293 tox: Cytotoxic Profiling in HEK 293 Cell Line of Diverse Libraries Using Quantitative High-Throughput Screening; HEK 293 viability, ATP luminescence (CellTiter-Glo), 48-72 h; Potency, µM (top dose mostly 115 µM), actives largely listed as inhibitors; 94,000 tested, 6.6% active; AID 1345083, 2018; also: nearly all actives have a fitted effect of over 60% in size
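Read-out: CellTiter-Glo ATP luminescence. Cells: HEK 293, 250 cells/well. Exposure: 48 or 72 hr, 37 degree Celsius.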
NIH3T3 tox: Cytotoxic Profiling in NIH 3T3 Cell Line of Diverse Libraries Using Quantitative High-Throughput Screening; Potency, µM (series often up to 96.7 µM), most hits filed as inhibitors; NIH 3T3 viability, CellTiter-Glo ATP luminescence, 48-72 h; AID 1345082, 2018; 94,000 tested, 4.3% active; also: nearly all actives have a fitted effect of over 55% in size
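Luminescent ATP readout (CellTiter-Glo, 10 min RT) after 48 or 72 hr compound exposure of NIH 3T3 cells seeded at 400 cells/well in 1536-well format; quantitative HTS.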
FLuc inh: Firefly luciferase inhibition profiling of diverse chemical library using quantitative high-throughput screening. Luciferin 4-monooxygenase (Photinus pyralis), P08659. purified P. pyralis luciferase, luminescence, biochemical. Potency, µM (titrated, usually from 115 µM), most hits filed as inhibitors. 76,000 tested, 2.5% active; also: nearly all actives have a fitted effect of over 65% in size
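FLuc 10nM, D-luciferin 10uM, ATP 10uM, Mg acetate 10mM, Tris acetate pH 7.5, Tween/BSA; cpd qHTS; enzyme added last; CCD luminescence.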
hNpr1 antagonist: Natriuretic polypeptide receptor (hNpr1) antagonism - Primary qHTS | 76,000 tested, 1.6% active | HEK293 hNpr1 GloSensor cGMP, ANP-stimulated luminescence | Potency, µM (titrated, usually from 46.3 µM), usual class: inhibitors; calls by dose curve; also: nearly all actives have a fitted effect of over 60% in size
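Compound pre-incubated 30 min at room temperature on GloSensor-loaded HEK293 cells stably carrying hNpr1 and the pGS-40F cGMP biosensor. Stimulation uses hNppA at 0.1 nM final; luminescence is taken at baseline and 20 min post-agonist.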
GPT2 inhibitor: Primary qHTS assay for inhibitors of Glutamate pyruvate transaminase 2 (GPT2). Recombinant GPT2, coupled pyruvate oxidase/HRP Amplex Red fluorescence. 100,000 tested, 0.25% active. Alanine aminotransferase 2 (Homo sapiens), Q8TD30. Potency, µM (doses to about 57.7 µM), most hits filed as inhibitors; also: nearly all actives have a fitted effect of over 60% in size
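Inhibition is scored from Amplex Red fluorescence generated when pyruvate oxidase and HRP act on pyruvate released by GPT2. Reactions contain 10ng/uL enzyme, 250uM a-KG and 2mM L-alanine and run 30 min at room temperature.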
Npr1 antag conf: Natriuretic polypeptide receptor (hNpr1) antagonism - Confirmation | shares compounds with hNpr1 antagonist | HEK293 hNpr1 cGMP GloSensor luminescence, ANP-stimulated | Potency, µM (doses to about 57.6 µM), usual class: inhibitors | 1,400 tested, 76% active | AID 1347044, 2019; calls by dose curve; also: nearly all actives have a fitted effect of over 70% in size
NPR2 antag: Natriuretic polypeptide receptor (hNpr2) antagonism - Subtype selectivity assay. shares compounds with hNpr1 antagonist. HEK293 hNpr2 GloSensor cGMP luminescence, CNP-stimulated. Potency, µM (series often up to 57.6 µM), actives largely listed as inhibitors. 1,400 tested, 67% active. AID 1347046, 2019; calls by dose curve; also: nearly all actives have a fitted effect of over 70% in size
FLuc inh counter: Natriuretic polypeptide receptor (hNpr1) antagonism - Confirmation firefly luciferase (FLuc) inhibition counterscreen; shares compounds with hNpr1 antagonist; purified FLuc enzyme, luminescence, Km substrate; Potency, µM (series often up to 57.6 µM), actives largely listed as inhibitors; 1,400 tested, 0.7% active; AID 1347047, 2019
GloSensor ctrl: Natriuretic polypeptide receptor (hNpr1) antagonism - Counterscreen GloSensor control cell line. shares compounds with hNpr1 antagonist. HEK293 GloSensor cGMP, SNP-stimulated, luminescence. Potency, µM (highest dose often 57.6 µM), usual class: inhibitors. 1,400 tested, 69% active. AID 1347051, 2019; calls by dose curve; also: nearly all actives have a fitted effect of over 70% in size
Numbers stand for hits; n = inactive; u = inconclusive; x = no result given. Most compounds without a hit are left out; they make up all but 10% or so of the library. Unless noted, calls follow the shape of the dose curve; as a rule, active = well fitted curve in the direction sought with a large enough effect; inconclusive = small, poorly fitted or top-dose-only effect, or another doubt; inactive = no such curve, though single readings can be large; an effect the other way counts as inactive or inconclusive.

SMILES	HEK293 tox	NIH3T3 tox	FLuc inh	hNpr1 antagonist	GPT2 inhibitor	Npr1 antag conf	NPR2 antag	FLuc inh counter	GloSensor ctrl
Cc1ccc2c(n1)N(C)[C@H](CO)CCN(C(=O)Nc1ccccc1)C2	n	n	n	n	n	x	x	x	x
CCC(=O)N1CCC(Cc2nc(C3CCOCC3)no2)CC1	n	n	n	n	n	x	x	x	x
COc1ccc2nc(CO[C@H]3CN(Cc4ccc(OC)nc4)C[C@H]3F)[nH]c2c1	n	n	n	n	n	x	x	x	x
Cc1ccccc1Oc1c(CCC(=O)NCC2CC2)c(C)nn1-c1ccc(F)cc1	u	25.1µM	n	u	n	u	u	n	u
COc1cccc(-c2cn3c(n2)N(C(=O)c2ccoc2)CCC3)c1	u	n	n	n	n	x	x	x	x
O=C(Nc1ccccc1)O[C@@H]1CO[C@H]2[C@@H]1OC[C@@H]2NC(=O)C1CCC1	u	n	n	u	n	x	x	x	x
O=C1N(CC2CC2)CCOC12CCN([S+](=O)([O-])c1ccc(C(F)(F)F)cc1)CC2	u	u	n	11.2µM	n	17.7µM	19.8µM	n	11.1µM
COc1cc(C)c2c(c1C)C[C@H](C(C)C(=O)NCc1ccco1)CC2 (some centres undefined)	u	u	n	n	n	x	x	x	x
O=C(c1cc(F)ccc1F)N1CCC(Cc2nc(-c3ccccc3)no2)CC1	u	u	n	5.62µM	n	7.69µM	9.68µM	n	8.62µM
O=C(NCc1ccccc1F)c1ccc2c(c1)CN(Cc1cccc(F)c1)CCO2	u	u	n	n	n	x	x	x	x
COc1ccc(-c2nc(C)nc3c2CN(C(=O)NC2CCCC2)CC3)cc1	n	n	x	x	n	x	x	x	x
COc1cccc(CN2CCOC3(CCN(Cc4ccc(C#N)cc4)CC3)C2=O)c1	u	u	n	u	n	35.3µM	39.6µM	n	35.3µM
COCCNC(=O)c1cn2cc(-c3ccc(F)cc3)sc2n1	u	u	x	x	n	x	x	x	x
COc1ccc(CN2CCCC3(COc4ccccc4[S+](=O)([O-])N3)C2)cc1 (centres undefined)	n	n	x	x	n	x	x	x	x
Cc1nc(CN2C(=O)OC3(CCN(CCc4ccccc4)CC3)C2(C)c2ccccc2)cs1 (centres undefined)	u	n	n	n	n	x	x	x	x
COC(=O)c1ccc2nc(CO[C@H]3CN(Cc4ccc(Cl)cc4)C[C@H]3F)[nH]c2c1	u	89.1µM	n	31.6µM	n	39.6µM	35.3µM	n	35.3µM
O=C(c1ccc(F)cc1Cl)N1CCC(Cc2nc(-c3ccc(F)cc3)no2)CC1	31.6µM	u	n	3.16µM	n	3.06µM	3.06µM	n	3.06µM
COCc1ccc2c(c1)c(OC(C)(C)C(=O)NC(C)C)nn2Cc1cccc(OC)c1	u	u	n	n	n	x	x	x	x
COc1ccc(-c2noc(CC3CCN(C(=O)c4cc(F)ccc4Cl)CC3)n2)cc1	u	u	n	10µM	n	12.2µM	13.7µM	n	10.9µM
COCCN1C(=O)CC[C@@]2(C(=O)N3CCOCC3)CCCC[C@H]12	n	n	n	n	n	x	x	x	x
O=C(NCCCn1ccnc1)c1nc(-c2ccccc2)cc2[nH]ccc12	u	u	n	u	n	u	u	n	n
O=C(Nc1ccc(Oc2ccccc2)cc1)O[C@@H]1CO[C@H]2[C@@H]1OC[C@@H]2NC(=S)Nc1ccccc1	u	u	n	11µM	n	9.7µM	12µM	n	6.9µM
O=C(c1cc(COc2ccc3c(c2)OCO3)[nH]n1)N1CCCC1c1ccccn1 (centres undefined)	n	n	n	n	n	x	x	x	x
N#Cc1ccc(NC(=S)N[C@H]2CO[C@H]3[C@@H]2OC[C@H]3OC(=O)Nc2ccccc2)cc1	35µM	u	n	22µM	n	18µM	22µM	n	18µM
O=C(O)CCC(=O)N[C@H]1CCN2C(=O)c3cc(/C=C/c4ccccc4)ccc3NC(=O)[C@H]12	n	n	u	n	n	x	x	x	x
SMILES	HEK293 tox	NIH3T3 tox	FLuc inh	hNpr1 antagonist	GPT2 inhibitor	Npr1 antag conf	NPR2 antag	FLuc inh counter	GloSensor ctrl
CCc1nc(-c2c3n(c(=O)n(CC(=O)Nc4ccccc4Cl)c2=O)CCCC3)no1	n	n	n	n	n	x	x	x	x
O=C(Nc1ccc(Oc2ccccc2)cc1)O[C@@H]1CO[C@H]2[C@@H]1OC[C@@H]2NC(=O)c1ccc(C(F)(F)F)cc1	u	u	n	11µM	u	22µM	14µM	n	15µM
Cc1ncccc1OCC1CN(Cc2cccc(C(F)(F)F)c2)C(=O)c2c(ccnc2-c2ccc(OCC(=O)O)cc2)O1 (centres undefined)	n	u	n	n	n	x	x	x	x
COCC(=O)N[C@@H]1CN(C(=O)c2ccc(F)cc2)CC[C@@H]1CO	n	n	n	n	n	x	x	x	x
O=C(Nc1ccccc1)O[C@@H]1CO[C@H]2[C@@H]1OC[C@@H]2NC(=O)c1ccc2c(c1)OCO2	u	u	n	32µM	n	u	u	n	u
Cc1nn(CCC#N)c(C)c1[C@@H]1C=C[C@@H](NC(=O)NC(C)C)C1	n	u	n	n	u	x	x	x	x
O=S(=O)(c1cccc(F)c1)N1CCC2(CC1)CC(Cc1nc(C3CC3)no1)CCO2 (centres undefined)	44.7µM	u	n	11.2µM	n	24.3µM	24.3µM	n	21.7µM

High-throughput results: PubChem BioAssay, National Center for Advancing Translational Sciences (NCATS)
